# Source: article PMC7862700, “An all-to-all approach to the identification of sequence-specific readers for epigenetic DNA modifications on cytosine”
# What was measured:
# Assay in all cases: DAPPL (digital affinity profiling via proximity ligation, sequencing); 10 mM Tris-HCl pH 7.5, 50 mM NaCl, 1 mM DTT, 4% glycerol, room temperature, 30 min; GST-TFs on glutathione beads, 16-mer random dsDNA library, 0.1% formaldehyde crosslink after washing; high values mean tight binding
# FLI1 = molecular target: T1, FLI1 (Homo sapiens, UniProt Q01543 1-452); details: protein: recombinant; tags: N-terminal GST; dsDNA, one strand shown
# T1 sequence: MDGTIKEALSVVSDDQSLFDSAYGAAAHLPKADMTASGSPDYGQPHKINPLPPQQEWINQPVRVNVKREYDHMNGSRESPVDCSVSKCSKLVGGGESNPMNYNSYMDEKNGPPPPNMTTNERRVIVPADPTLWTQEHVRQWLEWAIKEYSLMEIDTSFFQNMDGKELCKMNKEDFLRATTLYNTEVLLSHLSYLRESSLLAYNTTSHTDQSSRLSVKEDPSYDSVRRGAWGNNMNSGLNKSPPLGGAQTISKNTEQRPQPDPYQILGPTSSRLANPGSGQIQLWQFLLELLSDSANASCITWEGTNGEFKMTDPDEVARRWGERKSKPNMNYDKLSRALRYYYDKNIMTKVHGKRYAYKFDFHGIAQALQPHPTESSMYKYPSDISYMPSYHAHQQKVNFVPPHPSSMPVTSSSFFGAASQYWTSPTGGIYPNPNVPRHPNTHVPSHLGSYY
# Outline: (§1)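 Human transcription factors fused to GST were expressed in yeast, captured on glutathione beads, given DNA barcodes and pooled with a GST-only negative control. Pools were incubated with 200 nmole of a 16-mer random double-stranded DNA library in Tris/NaCl/DTT/glycerol buffer at room temperature for 30 min. They were then washed, crosslinked with 0.1% formaldehyde, proximity-ligated (BsaI/T4 ligase, 1 h, 37 °C), PCR-amplified and sequenced on an Illumina NextSeq500. Binding signal is each 6-mer's read frequency for a factor divided by its frequency for the GST control.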
# ELK1 = molecular target: T2, ELK1 (Homo sapiens, UniProt P19419 1-428); details: protein: recombinant; tags: N-terminal GST; dsDNA, one strand shown
# T2 sequence: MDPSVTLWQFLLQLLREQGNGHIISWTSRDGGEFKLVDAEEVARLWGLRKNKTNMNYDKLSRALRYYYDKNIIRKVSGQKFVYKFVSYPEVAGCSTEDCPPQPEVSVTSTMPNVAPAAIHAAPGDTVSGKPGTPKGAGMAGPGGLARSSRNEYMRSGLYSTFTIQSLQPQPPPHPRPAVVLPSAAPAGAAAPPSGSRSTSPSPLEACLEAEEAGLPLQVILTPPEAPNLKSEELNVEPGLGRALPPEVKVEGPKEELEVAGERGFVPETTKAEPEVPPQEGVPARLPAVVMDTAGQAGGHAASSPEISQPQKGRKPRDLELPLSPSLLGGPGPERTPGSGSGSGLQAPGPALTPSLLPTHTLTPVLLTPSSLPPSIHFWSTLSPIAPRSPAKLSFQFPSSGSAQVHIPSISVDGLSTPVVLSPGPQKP
# Outline: as §1
# GABPA = molecular target: T3, GABPA (Homo sapiens, UniProt Q06546 1-454); details: protein: recombinant; tags: N-terminal GST; dsDNA, one strand shown
# T3 sequence: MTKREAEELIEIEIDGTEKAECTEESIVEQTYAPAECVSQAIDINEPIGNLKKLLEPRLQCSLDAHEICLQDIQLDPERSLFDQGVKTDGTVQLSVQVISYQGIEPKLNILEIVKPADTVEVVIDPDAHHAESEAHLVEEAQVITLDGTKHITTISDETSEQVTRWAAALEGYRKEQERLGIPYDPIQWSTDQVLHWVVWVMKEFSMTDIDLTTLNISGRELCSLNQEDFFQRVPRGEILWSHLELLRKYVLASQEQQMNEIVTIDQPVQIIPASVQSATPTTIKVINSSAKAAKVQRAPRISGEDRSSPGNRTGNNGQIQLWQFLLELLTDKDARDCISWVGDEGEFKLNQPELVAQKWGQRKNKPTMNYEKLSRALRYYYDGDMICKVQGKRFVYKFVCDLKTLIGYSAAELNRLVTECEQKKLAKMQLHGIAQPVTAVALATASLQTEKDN
# Outline: as §1
# ERG = molecular target: T4, ERG (Homo sapiens, UniProt P11308 1-479); details: protein: recombinant; tags: N-terminal GST; dsDNA, one strand shown
# T4 sequence: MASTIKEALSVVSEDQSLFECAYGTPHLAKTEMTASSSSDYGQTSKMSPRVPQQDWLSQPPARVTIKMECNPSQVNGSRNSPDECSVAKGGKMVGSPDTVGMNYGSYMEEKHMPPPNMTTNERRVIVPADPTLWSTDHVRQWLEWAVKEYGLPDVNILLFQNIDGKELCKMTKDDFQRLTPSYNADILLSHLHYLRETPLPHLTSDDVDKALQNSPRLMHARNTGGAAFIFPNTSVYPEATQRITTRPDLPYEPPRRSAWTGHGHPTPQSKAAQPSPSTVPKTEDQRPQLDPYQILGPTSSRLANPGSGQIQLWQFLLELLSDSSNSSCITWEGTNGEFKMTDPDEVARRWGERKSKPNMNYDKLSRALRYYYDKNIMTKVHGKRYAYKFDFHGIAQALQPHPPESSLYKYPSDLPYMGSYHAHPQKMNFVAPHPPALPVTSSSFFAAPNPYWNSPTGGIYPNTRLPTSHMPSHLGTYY
# Outline: as §1
# ELF1 = ELF1 (Homo sapiens, UniProt P32519 1-619); details: protein: recombinant; tags: N-terminal GST; dsDNA, one strand shown
# Outline: as §1
# EHF = molecular target: T5, EHF (Homo sapiens, UniProt Q9NZC4 1-300); details: protein: recombinant; tags: N-terminal GST; dsDNA, one strand shown
# T5 sequence: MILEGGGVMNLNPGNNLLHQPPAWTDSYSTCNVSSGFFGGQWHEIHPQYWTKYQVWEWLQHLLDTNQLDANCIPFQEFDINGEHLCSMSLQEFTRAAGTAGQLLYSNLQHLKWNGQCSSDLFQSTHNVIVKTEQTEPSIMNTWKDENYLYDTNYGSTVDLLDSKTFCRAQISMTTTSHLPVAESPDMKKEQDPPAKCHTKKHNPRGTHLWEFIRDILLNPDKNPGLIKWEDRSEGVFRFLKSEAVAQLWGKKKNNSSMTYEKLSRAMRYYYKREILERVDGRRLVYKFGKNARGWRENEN
# Outline: as §1
# SPI1 = SPI1 (Homo sapiens, UniProt P17947 1-270); details: protein: recombinant; tags: N-terminal GST; dsDNA, one strand shown
# Outline: as §1
# SPIB = SPIB (Homo sapiens, UniProt Q01892 1-262); details: protein: recombinant; tags: N-terminal GST; dsDNA, one strand shown
# Outline: as §1
# ELK3 = molecular target: T6, ELK3 (Homo sapiens, UniProt P41970 1-407); details: protein: recombinant; tags: N-terminal GST; dsDNA, one strand shown
# T6 sequence: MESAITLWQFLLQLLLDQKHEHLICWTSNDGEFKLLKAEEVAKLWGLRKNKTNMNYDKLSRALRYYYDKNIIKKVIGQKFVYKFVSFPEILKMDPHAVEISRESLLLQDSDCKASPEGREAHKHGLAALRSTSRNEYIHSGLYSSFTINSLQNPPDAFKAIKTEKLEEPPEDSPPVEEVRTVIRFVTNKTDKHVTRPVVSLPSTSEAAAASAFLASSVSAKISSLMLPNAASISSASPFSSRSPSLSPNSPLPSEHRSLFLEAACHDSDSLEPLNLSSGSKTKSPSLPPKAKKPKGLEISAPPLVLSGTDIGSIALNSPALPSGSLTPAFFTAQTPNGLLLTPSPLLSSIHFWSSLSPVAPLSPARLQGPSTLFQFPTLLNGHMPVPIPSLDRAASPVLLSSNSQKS
# Outline: as §1
# FEV = molecular target: T7, FEV (Homo sapiens, UniProt Q99581 1-238); details: protein: recombinant; tags: N-terminal GST; dsDNA, one strand shown
# T7 sequence: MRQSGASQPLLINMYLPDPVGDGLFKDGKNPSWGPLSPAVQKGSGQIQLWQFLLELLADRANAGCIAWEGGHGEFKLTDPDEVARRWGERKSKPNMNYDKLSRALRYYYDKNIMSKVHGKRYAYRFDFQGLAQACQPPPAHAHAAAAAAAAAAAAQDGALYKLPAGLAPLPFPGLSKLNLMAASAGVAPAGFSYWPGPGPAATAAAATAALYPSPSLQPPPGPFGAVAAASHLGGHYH
# Outline: as §1
# ETV5 = ETV5 (Homo sapiens, UniProt P41161 1-510); details: protein: recombinant; tags: N-terminal GST; dsDNA, one strand shown
# Outline: as §1
# HSF1 = HSF1 (Homo sapiens, UniProt Q00613 1-529); details: protein: recombinant; tags: N-terminal GST; chain copies: 3; dsDNA, one strand shown
# Outline: as §1
# SPIC = molecular target: T8, SPIC (Homo sapiens, UniProt Q8N5J4 1-248); details: protein: recombinant; tags: N-terminal GST; dsDNA, one strand shown
# T8 sequence: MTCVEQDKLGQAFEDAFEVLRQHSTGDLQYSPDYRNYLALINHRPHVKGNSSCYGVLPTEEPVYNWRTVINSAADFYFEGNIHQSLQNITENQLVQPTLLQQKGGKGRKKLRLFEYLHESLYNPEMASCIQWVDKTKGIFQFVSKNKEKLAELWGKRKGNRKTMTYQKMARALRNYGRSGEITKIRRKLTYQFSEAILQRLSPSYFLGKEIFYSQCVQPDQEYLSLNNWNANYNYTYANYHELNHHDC
# Outline: as §1
# ELF4 = ELF4 (Homo sapiens, UniProt Q99607 1-663); details: protein: recombinant; tags: N-terminal GST; dsDNA, one strand shown
# Outline: as §1
# ELK4 = molecular target: T9, ELK4 (Homo sapiens, UniProt P28324-2 1-405); details: protein: recombinant; tags: N-terminal GST; dsDNA, one strand shown
# T9 sequence: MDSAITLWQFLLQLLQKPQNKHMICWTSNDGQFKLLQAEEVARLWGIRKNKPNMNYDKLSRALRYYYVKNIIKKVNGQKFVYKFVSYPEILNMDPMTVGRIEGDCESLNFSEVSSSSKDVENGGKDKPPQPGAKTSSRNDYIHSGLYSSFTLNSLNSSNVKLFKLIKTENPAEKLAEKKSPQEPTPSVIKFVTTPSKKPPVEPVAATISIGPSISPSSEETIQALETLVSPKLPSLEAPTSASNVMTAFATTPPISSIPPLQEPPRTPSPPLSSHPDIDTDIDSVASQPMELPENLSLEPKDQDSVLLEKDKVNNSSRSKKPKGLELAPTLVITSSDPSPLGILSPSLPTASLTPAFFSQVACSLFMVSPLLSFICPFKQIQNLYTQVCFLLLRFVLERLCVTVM
# Outline: as §1
# ETV2 = molecular target: T10, ETV2 (Homo sapiens, UniProt O00321 1-342); details: protein: recombinant; tags: N-terminal GST; dsDNA, one strand shown
# T10 sequence: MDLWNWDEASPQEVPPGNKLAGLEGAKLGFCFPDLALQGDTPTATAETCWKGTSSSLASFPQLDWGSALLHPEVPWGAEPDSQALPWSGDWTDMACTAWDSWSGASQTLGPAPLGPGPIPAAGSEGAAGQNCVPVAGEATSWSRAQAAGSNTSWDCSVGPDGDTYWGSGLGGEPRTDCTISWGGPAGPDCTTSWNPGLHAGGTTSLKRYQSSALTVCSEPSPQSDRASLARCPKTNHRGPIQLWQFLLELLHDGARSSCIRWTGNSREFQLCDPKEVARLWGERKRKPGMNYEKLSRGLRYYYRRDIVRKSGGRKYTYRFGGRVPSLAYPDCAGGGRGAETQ
# Outline: as §1
# ELF3 = molecular target: T11, ELF3 (Homo sapiens, UniProt P78545 1-371); details: protein: recombinant; tags: N-terminal GST; dsDNA, one strand shown
# T11 sequence: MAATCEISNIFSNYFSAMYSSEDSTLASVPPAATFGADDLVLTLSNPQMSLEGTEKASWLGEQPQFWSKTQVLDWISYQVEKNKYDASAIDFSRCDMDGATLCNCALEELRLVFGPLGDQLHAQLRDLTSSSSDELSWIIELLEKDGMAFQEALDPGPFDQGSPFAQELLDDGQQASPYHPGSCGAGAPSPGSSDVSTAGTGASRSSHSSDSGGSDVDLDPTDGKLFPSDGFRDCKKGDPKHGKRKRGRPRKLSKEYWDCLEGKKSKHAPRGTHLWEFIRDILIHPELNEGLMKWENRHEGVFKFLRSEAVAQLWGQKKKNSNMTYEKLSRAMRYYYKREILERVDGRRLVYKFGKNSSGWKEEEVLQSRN
# Outline: as §1
# CRX = CRX (Homo sapiens, UniProt O43186 1-299); details: protein: recombinant; tags: N-terminal GST; dsDNA, one strand shown
# Outline: as §1
# ETV1 = ETV1 (Homo sapiens, UniProt P50549 1-477); details: protein: recombinant; tags: N-terminal GST; dsDNA, one strand shown
# Outline: as §1
# Sequence of ELF1 (P32519 whole entry): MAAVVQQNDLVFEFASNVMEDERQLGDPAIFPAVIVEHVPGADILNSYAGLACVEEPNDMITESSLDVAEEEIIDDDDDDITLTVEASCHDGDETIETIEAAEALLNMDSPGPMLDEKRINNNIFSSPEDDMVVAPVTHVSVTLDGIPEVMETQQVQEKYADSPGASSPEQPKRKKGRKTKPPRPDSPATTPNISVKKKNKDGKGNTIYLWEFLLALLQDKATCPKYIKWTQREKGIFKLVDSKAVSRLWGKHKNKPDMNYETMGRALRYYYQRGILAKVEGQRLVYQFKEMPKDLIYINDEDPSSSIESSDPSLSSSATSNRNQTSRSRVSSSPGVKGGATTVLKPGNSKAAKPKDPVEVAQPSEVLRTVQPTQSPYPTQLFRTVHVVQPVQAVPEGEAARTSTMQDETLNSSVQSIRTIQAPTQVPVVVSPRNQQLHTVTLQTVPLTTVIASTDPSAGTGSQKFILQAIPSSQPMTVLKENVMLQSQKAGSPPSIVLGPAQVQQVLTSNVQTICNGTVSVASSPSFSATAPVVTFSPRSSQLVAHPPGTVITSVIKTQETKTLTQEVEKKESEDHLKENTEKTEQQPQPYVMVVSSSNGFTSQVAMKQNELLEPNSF
# Sequence of CRX (O43186 whole entry): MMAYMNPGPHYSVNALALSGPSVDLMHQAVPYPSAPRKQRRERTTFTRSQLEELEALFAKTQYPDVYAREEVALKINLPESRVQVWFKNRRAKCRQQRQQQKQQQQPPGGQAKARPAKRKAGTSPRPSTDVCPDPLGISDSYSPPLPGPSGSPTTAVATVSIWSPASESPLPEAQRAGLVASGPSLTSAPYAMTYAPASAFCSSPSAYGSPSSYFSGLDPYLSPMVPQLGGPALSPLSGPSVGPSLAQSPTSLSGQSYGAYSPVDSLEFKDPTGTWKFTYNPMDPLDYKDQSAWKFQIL
# Sequence of HSF1 (Q00613 whole entry): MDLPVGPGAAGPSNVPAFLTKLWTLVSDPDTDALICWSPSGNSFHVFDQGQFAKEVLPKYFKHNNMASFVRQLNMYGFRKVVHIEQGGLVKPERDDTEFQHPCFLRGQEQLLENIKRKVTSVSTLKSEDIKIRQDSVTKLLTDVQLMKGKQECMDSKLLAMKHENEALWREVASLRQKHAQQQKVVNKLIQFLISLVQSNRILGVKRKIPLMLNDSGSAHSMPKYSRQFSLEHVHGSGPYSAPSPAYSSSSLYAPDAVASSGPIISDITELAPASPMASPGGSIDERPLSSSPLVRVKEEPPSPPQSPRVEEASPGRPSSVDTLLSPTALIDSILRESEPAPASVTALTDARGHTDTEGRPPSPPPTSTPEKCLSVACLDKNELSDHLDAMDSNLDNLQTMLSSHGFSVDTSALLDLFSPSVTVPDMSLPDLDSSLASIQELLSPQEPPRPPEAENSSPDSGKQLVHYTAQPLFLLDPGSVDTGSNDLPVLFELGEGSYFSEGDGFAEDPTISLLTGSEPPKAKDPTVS
# Sequence of ETV5 (P41161 whole entry): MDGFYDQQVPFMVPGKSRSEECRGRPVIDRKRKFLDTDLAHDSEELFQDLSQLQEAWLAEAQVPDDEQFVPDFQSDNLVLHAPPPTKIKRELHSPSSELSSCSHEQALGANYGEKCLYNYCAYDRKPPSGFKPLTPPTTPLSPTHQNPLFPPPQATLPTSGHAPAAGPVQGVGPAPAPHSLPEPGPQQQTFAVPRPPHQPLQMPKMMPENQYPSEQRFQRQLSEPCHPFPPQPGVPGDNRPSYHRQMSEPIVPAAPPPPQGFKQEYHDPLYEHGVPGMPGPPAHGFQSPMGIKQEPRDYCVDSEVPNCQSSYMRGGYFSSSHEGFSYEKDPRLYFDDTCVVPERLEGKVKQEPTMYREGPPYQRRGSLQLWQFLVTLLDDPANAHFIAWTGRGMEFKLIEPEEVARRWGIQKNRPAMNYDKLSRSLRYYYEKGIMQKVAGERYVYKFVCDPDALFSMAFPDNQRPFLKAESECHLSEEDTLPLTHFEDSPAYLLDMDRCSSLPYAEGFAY
# Sequence of ETV1 (P50549 whole entry): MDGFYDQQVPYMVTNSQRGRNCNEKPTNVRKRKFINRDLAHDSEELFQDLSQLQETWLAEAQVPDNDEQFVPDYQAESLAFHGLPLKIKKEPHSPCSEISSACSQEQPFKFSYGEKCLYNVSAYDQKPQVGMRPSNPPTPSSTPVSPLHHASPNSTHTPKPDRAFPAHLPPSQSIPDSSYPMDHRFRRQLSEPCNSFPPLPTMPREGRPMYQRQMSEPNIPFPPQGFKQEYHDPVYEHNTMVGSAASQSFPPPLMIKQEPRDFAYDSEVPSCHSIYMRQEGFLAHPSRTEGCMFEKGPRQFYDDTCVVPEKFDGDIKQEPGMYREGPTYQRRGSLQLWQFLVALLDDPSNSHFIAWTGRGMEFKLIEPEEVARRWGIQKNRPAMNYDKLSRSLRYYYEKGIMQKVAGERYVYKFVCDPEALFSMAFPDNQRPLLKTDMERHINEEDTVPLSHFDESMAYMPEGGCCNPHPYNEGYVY
# Sequence of SPIB (Q01892 whole entry): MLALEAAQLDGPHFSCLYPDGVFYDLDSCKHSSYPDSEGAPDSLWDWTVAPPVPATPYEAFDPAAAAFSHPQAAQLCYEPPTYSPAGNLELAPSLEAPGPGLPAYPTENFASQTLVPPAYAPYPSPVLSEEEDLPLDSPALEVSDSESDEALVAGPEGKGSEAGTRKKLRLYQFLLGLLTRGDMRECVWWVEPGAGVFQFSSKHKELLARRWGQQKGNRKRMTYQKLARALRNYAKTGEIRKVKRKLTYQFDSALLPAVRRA
# Sequence of ELF4 (Q99607 whole entry): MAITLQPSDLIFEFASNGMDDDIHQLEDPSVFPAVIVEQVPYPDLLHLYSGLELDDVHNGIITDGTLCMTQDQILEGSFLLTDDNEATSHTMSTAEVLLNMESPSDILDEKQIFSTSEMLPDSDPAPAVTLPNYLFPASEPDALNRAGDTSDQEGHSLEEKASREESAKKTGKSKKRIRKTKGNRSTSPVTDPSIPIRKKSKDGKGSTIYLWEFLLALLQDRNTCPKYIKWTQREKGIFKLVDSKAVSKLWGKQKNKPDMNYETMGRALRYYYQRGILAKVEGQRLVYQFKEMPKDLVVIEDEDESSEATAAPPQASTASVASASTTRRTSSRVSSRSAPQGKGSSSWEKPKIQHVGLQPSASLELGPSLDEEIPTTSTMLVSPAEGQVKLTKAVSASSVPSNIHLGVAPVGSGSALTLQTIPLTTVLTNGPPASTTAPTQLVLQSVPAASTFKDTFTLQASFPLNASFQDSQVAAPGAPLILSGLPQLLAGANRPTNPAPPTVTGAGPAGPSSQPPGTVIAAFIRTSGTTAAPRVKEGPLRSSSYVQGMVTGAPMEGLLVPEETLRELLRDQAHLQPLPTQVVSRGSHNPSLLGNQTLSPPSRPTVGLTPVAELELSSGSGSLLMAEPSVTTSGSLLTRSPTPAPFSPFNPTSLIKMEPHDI
sequence,measurement,setting,value
AATACG,binding signal,FLI1,"1.11 fold enrichment (6-mer frequency, TF over GST control)"
same,binding signal,ELK1,"1.19 fold enrichment (6-mer frequency, TF over GST control)"
same,binding signal,GABPA,"1.24 fold enrichment (6-mer frequency, TF over GST control)"
same,binding signal,ERG,"1.22 fold enrichment (6-mer frequency, TF over GST control)"
same,binding signal,ELF1,"1.12 fold enrichment (6-mer frequency, TF over GST control)"
same,binding signal,EHF,"1.18 fold enrichment (6-mer frequency, TF over GST control)"
same,binding signal,SPI1,"1.32 fold enrichment (6-mer frequency, TF over GST control)"
same,binding signal,SPIB,"1.25 fold enrichment (6-mer frequency, TF over GST control)"
same,binding signal,ELK3,"1.26 fold enrichment (6-mer frequency, TF over GST control)"
same,binding signal,FEV,"1.19 fold enrichment (6-mer frequency, TF over GST control)"
same,binding signal,ETV5,"1.27 fold enrichment (6-mer frequency, TF over GST control)"
same,binding signal,HSF1,"1.26 fold enrichment (6-mer frequency, TF over GST control)"
same,binding signal,SPIC,"1.17 fold enrichment (6-mer frequency, TF over GST control)"
same,binding signal,ELF4,"1.29 fold enrichment (6-mer frequency, TF over GST control)"
same,binding signal,ELK4,"1.02 fold enrichment (6-mer frequency, TF over GST control)"
same,binding signal,ETV2,"1.19 fold enrichment (6-mer frequency, TF over GST control)"
same,binding signal,ELF3,"1.24 fold enrichment (6-mer frequency, TF over GST control)"
same,binding signal,CRX,"1.36 fold enrichment (6-mer frequency, TF over GST control)"
same,binding signal,ETV1,"1.28 fold enrichment (6-mer frequency, TF over GST control)"
